In PubChem BioAssay AID624330 (Southern Research Specialized Biocontainment Screening …, 2012):
Hit rate of the full screen: of about 340,000 compounds, about 2,100 (0.62%) were called active.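 The calls were made as follows: active = first-screen hits whose inhibition reached a set limit at any dose in the follow-up dose series; inconclusive = inhibition above the set first-screen limit but never retested; inactive = the rest.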 These entries were drawn from the full list. Results with a measured potency or affinity are listed apart.

biological target: Rac GTPase-activating protein 1 (Homo sapiens) (UniProt Q9H0H5); assay: blockers of MgcRacGAP-driven Rac1 GTP hydrolysis – biochemical, ADP Hunter fluorescence, primary and confirmatory, confirmation (AID 624330); conditions: MgcRacGAP-stimulated Rac1 GTP hydrolysis, at 30 µM, stronger effect = higher value, GST-tagged Rac1 F28L mutant substrate;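 also: fluorescence reports GDP produced by GAP-driven GTP hydrolysis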
Sequence (Q9H0H5 whole entry, looked up): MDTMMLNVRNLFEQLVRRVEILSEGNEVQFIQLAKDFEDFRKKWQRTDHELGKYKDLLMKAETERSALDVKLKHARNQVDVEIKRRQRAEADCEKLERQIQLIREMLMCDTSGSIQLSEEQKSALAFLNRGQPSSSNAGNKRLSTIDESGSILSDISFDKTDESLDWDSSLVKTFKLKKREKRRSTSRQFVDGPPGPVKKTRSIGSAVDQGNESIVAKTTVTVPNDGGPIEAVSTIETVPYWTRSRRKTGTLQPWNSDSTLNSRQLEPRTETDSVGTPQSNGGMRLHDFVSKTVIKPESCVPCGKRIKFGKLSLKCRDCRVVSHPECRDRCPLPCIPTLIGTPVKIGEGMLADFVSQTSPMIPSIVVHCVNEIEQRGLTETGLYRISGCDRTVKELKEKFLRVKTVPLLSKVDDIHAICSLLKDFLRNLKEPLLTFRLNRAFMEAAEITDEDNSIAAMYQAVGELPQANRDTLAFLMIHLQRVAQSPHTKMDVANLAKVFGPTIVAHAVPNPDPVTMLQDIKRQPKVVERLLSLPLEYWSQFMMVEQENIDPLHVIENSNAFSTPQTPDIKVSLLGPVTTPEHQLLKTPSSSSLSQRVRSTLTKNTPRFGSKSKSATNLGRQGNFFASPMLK

inhibition, inactive:
CCCn1c(SCC(=O)N(CC)c2c(N)n(Cc3ccccc3)c(=O)[nH]c2=O)nnc1-c1ccncc1 -0.81%, COc1ccc(OCCCC(=O)NCCc2ccc(OC)c(OC)c2)cc1 5.19%, O=C(CNCc1cccnc1)Nc1cc(C(F)(F)F)ccc1N1CCOCC1 28.2%, CCC(=O)Nc1cc(C(F)(F)F)ccc1N1CCOCC1 -1.84%, O=C(c1cc(Br)c[nH]1)N1CCSCC1 9.76%, COc1ccc(CN2CCN(C3CCOCC3)CC2CCO)c(C)c1C (stereo not drawn) 13%, COc1cc(C2=NOC(C(=O)N3CCOCC3)C2)cc(OC)c1OC (stereo not drawn) 7.04%, OCCN1CCN(C(=S)Nc2cccc(C(F)(F)F)c2)CC1 24%, OCCN1CCN(CCCN2c3ccccc3Sc3ccc(C(F)(F)F)cc32)CC1 3.74%, C[C@@H]1CN([C@@H](C)CO)C(=O)c2cc(Br)cnc2O[C@H]1CN(C)C(=O)CCN1CCCCC1 14.8%, O=[N+]([O-])c1cc(Cl)cc(/C=N/NC(=S)Nc2cc(S(=O)(=O)N3CCOCC3)ccc2Cl)c1O 10%, S=C(N/N=C/c1ccc(Cl)cc1)N1CCOCC1 0.9%, Cc1ccc(/C=N/NC(=S)N2CCOCC2)cc1 4.05%, O=S(=O)(c1ccc(Cl)c(NC(=S)N/N=C/c2c(F)cccc2F)c1)N1CCOCC1 9.48%, N#Cc1ccccc1NS(=O)(=O)c1cc2c3c(c1)CCC(=O)N3CCC2 -1.72%, COc1cc(NC(=O)CCN2CCN(CCO)CC2)cc(OC)c1 4.08%, OC(CNCC1COc2ccccc2O1)COc1ccc(Cl)cc1 (stereo not drawn) 6.5%, OC(CNCC1COc2ccccc2O1)COc1ccccc1F (stereo not drawn) 8.38%, Cc1ccc2nc(C)cc(C(=O)N3CCCC(CO)(Cc4ccccc4C)C3)c2c1 (stereo not drawn) 8.23%, CN(C)c1ccc(CN(C)C2CCCCC2)cc1 7.28%, CN(C)c1ccc(CCc2ccc(N)cc2)cc1 31.6%, COc1ccc(C(CCNCc2ccc(OC(C)C)cc2)c2ccccc2OC)cc1 (stereo not drawn) 7.13%, O=C1NC(=Nc2ccccc2)S/C1=C\c1ccccc1 3.51%, Cc1c(N2C(=O)/C(=C\c3ccccc3O)SC2=S)c(=O)n(-c2ccccc2)n1C 3.93%, Cc1c(N=C2C(=O)Nc3ccccc32)c(=O)n(-c2ccccc2)n1C 1.01%, Cc1c(N2C(=O)/C(=C/c3ccccc3)SC2=S)c(=O)n(-c2ccccc2)n1C 6.19%, COc1cc(/C=C2\SC(=Nc3ccc(O)cc3)NC2=O)cc(OC)c1O 27.1%, CCc1ccc(N=C2NC(=O)/C(=C/c3cc(OC)c(O)c(OC)c3)S2)cc1 14.6%
